Activity calls are given as the source filed them. No rule for the calls is given here.
What follows are molecules tested against Lethal factor (Bacillus anthracis) (UniProt P15917) (assay: Bacillus anthracis lethal factor inhibition, microsphere flow cytometry protease assay, validation at 10 µM (AID 588461)). Conditions: multiplex microsphere protease cleavage assay, active compounds read high.
Chain of Lethal factor (Bacillus anthracis) (P15917 whole entry, looked up): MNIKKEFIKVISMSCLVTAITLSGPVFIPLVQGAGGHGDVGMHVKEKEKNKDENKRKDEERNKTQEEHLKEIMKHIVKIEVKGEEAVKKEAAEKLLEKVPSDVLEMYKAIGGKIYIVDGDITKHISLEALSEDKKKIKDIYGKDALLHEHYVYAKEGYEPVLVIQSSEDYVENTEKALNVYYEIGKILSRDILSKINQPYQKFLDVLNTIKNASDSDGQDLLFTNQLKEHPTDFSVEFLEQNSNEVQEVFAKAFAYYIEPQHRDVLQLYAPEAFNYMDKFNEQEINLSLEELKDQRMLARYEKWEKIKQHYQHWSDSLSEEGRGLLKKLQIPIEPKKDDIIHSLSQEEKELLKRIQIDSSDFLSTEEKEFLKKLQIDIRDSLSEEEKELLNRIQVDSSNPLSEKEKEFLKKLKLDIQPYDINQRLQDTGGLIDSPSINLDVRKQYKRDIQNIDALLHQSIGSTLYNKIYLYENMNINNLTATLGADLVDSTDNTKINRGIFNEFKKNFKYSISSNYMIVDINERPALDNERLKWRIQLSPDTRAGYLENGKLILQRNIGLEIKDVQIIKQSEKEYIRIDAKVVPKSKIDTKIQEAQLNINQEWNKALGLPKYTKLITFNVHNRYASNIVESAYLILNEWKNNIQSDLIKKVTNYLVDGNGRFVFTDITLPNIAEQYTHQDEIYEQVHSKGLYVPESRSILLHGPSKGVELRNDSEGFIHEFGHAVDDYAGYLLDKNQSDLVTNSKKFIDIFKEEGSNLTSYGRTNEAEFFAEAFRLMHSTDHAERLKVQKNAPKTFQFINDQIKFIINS

| Compound | inhibition |
| --- | --- |
| CC(=O)O[C@H]1C[C@@]2(C)[C@@H](C[C@@H](O)[C@H]3[C@@]4(C)CC[C@@H](O)[C@@H](C)C4CC[C@@]32C)/C1=C(\CCC=C(C)C)C(=O)O (stereo partly specified) | 1.4% (inactive) |
| COc1ccccc1N=CC1=C(O)CC(c2ccccc2)CC1=O (stereo unspecified) | -5% (inactive) |
| CCOC(=O)Nc1ccc2c(c1)N(C(=O)CCN1CCOCC1)c1ccccc1S2 | 0.2% (inactive) |
| COc1ccccc1OCC(=O)O | -1.4% (inactive) |
| Cc1cc(O)c2/c(=N\N)c(-c3csc(C)n3)coc2c1 | 2.2% (inactive) |
| CC(=O)OC[C@H]1O[C@@H](n2ncc(=O)[nH]c2=O)[C@H](OC(C)=O)[C@@H]1OC(C)=O | 3.7% (inactive) |
| CCOc1ccc(C(=O)/C=C/c2cc(OC)c(OC)c(OC)c2)cc1 | 4.5% (inactive) |
| CC(=O)Nc1ccc(CN2CCN(C3CCCCC3)C(CCO)C2)cc1 (stereo unspecified) | -3.7% (inactive) |
| CC[N+]1(CC)CC2=Cc3ccccc3CC2C1 (stereo unspecified) | 3% (inactive) |
| O=C(Nc1ccc(Cl)cn1)Nc1ccccc1Cl | -4.9% (inactive) |
| O=C(c1ccc(O)cc1)c1ccc(O)cc1O | -0.6% (inactive) |
| Cc1nc2c(c3c1[nH]c1ccccc13)C(=O)CC(C)(C)C2 | 6% (inactive) |
| CSc1ccc2c(c1)N(CCC1CCCCN1C)c1ccccc1S2 (stereo unspecified) | -7% (inactive) |
| Cc1ccc2c(c1)c1c(n2C)C(=O)CCC1 | 3.3% (inactive) |
| CC(=O)CCc1oc2ccccc2c1-c1ccccc1 | -3.1% (inactive) |
| CCCC(CCC)C(=O)OC1C[C@H]2CC[C@@H](C1)[N+]2(C)C (stereo partly specified) | 2.3% (inactive) |
